Experimental data from ChEMBL document CHEMBL3988442, “University of Dundee, Small-Polar-MMV Screening Library” (2021).

Molecular target: T1, Aspartate--tRNA(Asp/Asn) ligase (Mycobacterium tuberculosis (strain ATCC 25618 / H37Rv)) (UniProt P9WFW3); note: in the data most compounds retested in dose-response had high values
T1 sequence (whole entry): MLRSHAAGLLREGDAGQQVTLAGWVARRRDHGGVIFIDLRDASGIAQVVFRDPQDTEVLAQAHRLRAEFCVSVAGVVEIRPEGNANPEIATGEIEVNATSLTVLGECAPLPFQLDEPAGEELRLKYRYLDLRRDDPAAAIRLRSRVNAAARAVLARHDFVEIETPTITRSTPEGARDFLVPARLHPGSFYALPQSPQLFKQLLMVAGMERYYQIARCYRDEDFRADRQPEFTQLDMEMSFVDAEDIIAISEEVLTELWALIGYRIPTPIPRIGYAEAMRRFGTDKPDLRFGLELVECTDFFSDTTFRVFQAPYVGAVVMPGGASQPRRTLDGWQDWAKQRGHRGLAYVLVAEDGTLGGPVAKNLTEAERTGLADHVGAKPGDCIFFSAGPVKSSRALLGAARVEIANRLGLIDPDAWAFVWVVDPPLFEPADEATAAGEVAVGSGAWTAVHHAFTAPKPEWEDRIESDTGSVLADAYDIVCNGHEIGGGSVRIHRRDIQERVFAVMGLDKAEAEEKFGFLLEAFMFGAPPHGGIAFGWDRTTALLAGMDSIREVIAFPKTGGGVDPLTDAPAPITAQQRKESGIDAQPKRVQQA
Test: Assay for Asp RNA synthetase-1 from Mycobacterium tuberculosis
Format: functional
Parameters: scale not given: direction of the effect not stated beside the values
Conditions: 30 µM

SMILES | Percent Effect [%]
COc1ccc(NC(=O)Cn2nc(C)ccc2=O)cc1OC | -0.697
Cc1nn(C)c2c(N3CCN(C(=O)C4CCC4)CC3)ncnc12 | -3.19
N#Cc1cccc(S(=O)(=O)NC(=O)COc2ccc3c(c2)CCC3)c1 | -0.478
Cc1occc1C(=O)Nc1ccnc(OC2CCOC2)c1 (stereo not given) | -6.74
O=C(c1ccco1)N1CCC2(CC1)C(=O)NCCN2CC1CC1 | 10.6
Cc1ccc(CN(CCCn2ccnc2)Cc2c[nH]cn2)s1 | -4.18
CN1N=C(C(=O)NCc2ccc3c(c2)CCCN3C)CCC1=O | -4.96
COc1ccc(CNCC2CCN(CC(C)O)CC2)c2ccccc12 (stereo not given) | -5.41
CCc1nc(CN2CCCN(c3nc4ccccc4o3)CC2)no1 | 5.41
O=C(O)C1(Cc2cc(-c3cccc(F)c3)no2)CCOCC1 | -1.59
O=S(=O)(NCCN1CCCCC1Cn1cncn1)c1ccccc1 (stereo not given) | 1.46
O=C(NCc1cc[nH]n1)N1CCN(c2ccccc2Cl)CC1 | 0.562
CC(C)NC(=O)N1C[C@H]2C[C@H](C(=O)NCc3ccccc3)[C@@H](C1)O2 | 2.3
CCOc1nnc(CN2CCOC(CNc3cccnn3)C2)s1 (stereo not given) | 4.86
O=C(C1CCOCC1)N1C[C@@H]2[C@@H](C1)OCC(=O)N2CC1CC1 | 3.77
CN1CCN(C2CCN(CC(=O)NCC(F)(F)F)CC2)C1=O | -5.68
CCC(=O)N1Cc2nccn2CC(CN(C)Cc2cccnc2)C1 (stereo not given) | 7.49
CN(c1ccc(C(=O)NCCCN2CCOCC2)c(Cl)c1)S(C)(=O)=O | -4.13
O=C1CCCc2cc(-c3csc(CCN4CCOC4=O)n3)ccc2N1 | -6.83
Cc1cnn(CCNCC(O)COc2ccc(C#N)cc2)c1 (stereo not given) | 1.2

SMILES | Percent Effect [%]
Cc1ccccc1-c1cncc(C2CCN(C(=O)CN(C)C)CC2)n1 | 6.8
CCc1noc(CN2CCCN(C(N)=O)CC2)n1 | -1.28
NC(=O)c1ccc(CN2CCCC(O)C2)cc1 (stereo not given) | -3.73
CN1CCC(c2nnc(CN3CCC(O)CC3)n2C)CC1 | 10.8
Cc1nsc(NC(=O)N2CCN(Cc3ccc(F)cc3)C(=O)C2)n1 | 2.26
Cn1cnc2c1C(COCc1ccccc1)N(Cc1ccncc1)CC2 (stereo not given) | 2.91
Cc1cnn(C2CN(CC(=O)Nc3cccnc3)C2)c1 | 3.91
Cc1oc(-c2ccco2)nc1CC(=O)N1CCC(C(O)C(F)(F)F)CC1 (stereo not given) | -5.79
CCOc1ccc(Cl)cc1CNCCCn1ccnc1 | 0.842
CN(CC1COc2ccccc2O1)C(=O)NCCCn1cncn1 (stereo not given) | 1.57
O=c1cc2c(nn1CN1CCN(c3cccc(Cl)c3)CC1)CCC2 | -1.19
Cc1ccc2cc(CNCCCN3CCOCC3)c(=O)[nH]c2c1 | -2.01
O=C(NCc1ccco1)[C@@H]1CCO[C@@H]2CCN(c3ccncn3)C[C@H]21 | 1.19
COc1cccc(CN2CCC(c3cc(O)nc(C)n3)C2)c1 (stereo not given) | -3.62
O=C(NC1(c2cccc(F)c2)CCOCC1)c1ccccn1 | -1.19
CCC(O)CN1CCN(C(=O)c2sccc2OC)CC1 (stereo not given) | 0.995
Cn1c(Cn2ccnc2)nnc1C1CCCN(C2CCCCC2)C1 (stereo not given) | -2.02
Cc1ccc(CN2CCOC3(COCCN(CCN(C)C)C3)C2)o1 (stereo not given) | 5.87
Cc1cc(C)cc(OCC(=O)NC2CCN(S(C)(=O)=O)CC2)c1 | 0.903
O=C(C1CCC1)N1CCCC1c1nnc2n1CCCCC2 (stereo not given) | -0.296

Molecular target: Shiga toxin 2 (Escherichia coli O157:H7) (UniProt P09385+P09386)
Test: E. coli 0.157:H7 Shiga Toxin SOP - stx2 screening assay
Format: functional
Parameters: scale not given: direction of the effect not stated beside the values
Conditions: 30 µM

SMILES | Percent Effect [%]
COc1ccc(NC(=O)Cn2nc(C)ccc2=O)cc1OC | -5.66
Cc1nn(C)c2c(N3CCN(C(=O)C4CCC4)CC3)ncnc12 | -37.9
N#Cc1cccc(S(=O)(=O)NC(=O)COc2ccc3c(c2)CCC3)c1 | 8.82
Cc1occc1C(=O)Nc1ccnc(OC2CCOC2)c1 (stereo not given) | 3.41
O=C(c1ccco1)N1CCC2(CC1)C(=O)NCCN2CC1CC1 | -10.1
Cc1ccc(CN(CCCn2ccnc2)Cc2c[nH]cn2)s1 | -13.7
CN1N=C(C(=O)NCc2ccc3c(c2)CCCN3C)CCC1=O | -42.9
COc1ccc(CNCC2CCN(CC(C)O)CC2)c2ccccc12 (stereo not given) | -33.8
CCc1nc(CN2CCCN(c3nc4ccccc4o3)CC2)no1 | -69.6
O=C(O)C1(Cc2cc(-c3cccc(F)c3)no2)CCOCC1 | 9.34
O=S(=O)(NCCN1CCCCC1Cn1cncn1)c1ccccc1 (stereo not given) | 5.96
O=C(NCc1cc[nH]n1)N1CCN(c2ccccc2Cl)CC1 | 11.5
CC(C)NC(=O)N1C[C@H]2C[C@H](C(=O)NCc3ccccc3)[C@@H](C1)O2 | 1.68
CCOc1nnc(CN2CCOC(CNc3cccnn3)C2)s1 (stereo not given) | -50.9
O=C(C1CCOCC1)N1C[C@@H]2[C@@H](C1)OCC(=O)N2CC1CC1 | -0.921
CN1CCN(C2CCN(CC(=O)NCC(F)(F)F)CC2)C1=O | -21
CCC(=O)N1Cc2nccn2CC(CN(C)Cc2cccnc2)C1 (stereo not given) | -5.95
CN(c1ccc(C(=O)NCCCN2CCOCC2)c(Cl)c1)S(C)(=O)=O | -32.5
O=C1CCCc2cc(-c3csc(CCN4CCOC4=O)n3)ccc2N1 | -35.7
Cc1cnn(CCNCC(O)COc2ccc(C#N)cc2)c1 (stereo not given) | -30.5

SMILES | Percent Effect [%]
Cc1ccccc1-c1cncc(C2CCN(C(=O)CN(C)C)CC2)n1 | -18.5
CCc1noc(CN2CCCN(C(N)=O)CC2)n1 | 5.08
NC(=O)c1ccc(CN2CCCC(O)C2)cc1 (stereo not given) | -9.74
CN1CCC(c2nnc(CN3CCC(O)CC3)n2C)CC1 | -2.24
Cc1nsc(NC(=O)N2CCN(Cc3ccc(F)cc3)C(=O)C2)n1 | -7.74
Cn1cnc2c1C(COCc1ccccc1)N(Cc1ccncc1)CC2 (stereo not given) | -1.07
Cc1cnn(C2CN(CC(=O)Nc3cccnc3)C2)c1 | 11
Cc1oc(-c2ccco2)nc1CC(=O)N1CCC(C(O)C(F)(F)F)CC1 (stereo not given) | 4.07
CCOc1ccc(Cl)cc1CNCCCn1ccnc1 | -32.5
CN(CC1COc2ccccc2O1)C(=O)NCCCn1cncn1 (stereo not given) | 21.4
O=c1cc2c(nn1CN1CCN(c3cccc(Cl)c3)CC1)CCC2 | -4.9
Cc1ccc2cc(CNCCCN3CCOCC3)c(=O)[nH]c2c1 | -12.7
O=C(NCc1ccco1)[C@@H]1CCO[C@@H]2CCN(c3ccncn3)C[C@H]21 | -15.1
COc1cccc(CN2CCC(c3cc(O)nc(C)n3)C2)c1 (stereo not given) | -14.1
O=C(NC1(c2cccc(F)c2)CCOCC1)c1ccccn1 | -49.2
CCC(O)CN1CCN(C(=O)c2sccc2OC)CC1 (stereo not given) | -39.9
Cn1c(Cn2ccnc2)nnc1C1CCCN(C2CCCCC2)C1 (stereo not given) | -14.9
Cc1ccc(CN2CCOC3(COCCN(CCN(C)C)C3)C2)o1 (stereo not given) | -4.4
Cc1cc(C)cc(OCC(=O)NC2CCN(S(C)(=O)=O)CC2)c1 | -16.4
O=C(C1CCC1)N1CCCC1c1nnc2n1CCCCC2 (stereo not given) | -16
